Measurements as given in the supplement of paper PMC3334620.
Whole data set: some 33,000 sequences, median “E-score (-0.5 to 0.5)” near -0.011, cut for the highest 2% near 0.28. The sample as a whole holds a higher share of the highest values than the screen did.

The sequences below were run against T1, Gcr1 (UniProt P07261) (assay: PBM E-score (8-mer binding enrichment) (E-score (-0.5 to 0.5)); higher = stronger / more preferred TF binding). Details: protein concentration: 100 nM; construct: GST-full length.
T1 sequence: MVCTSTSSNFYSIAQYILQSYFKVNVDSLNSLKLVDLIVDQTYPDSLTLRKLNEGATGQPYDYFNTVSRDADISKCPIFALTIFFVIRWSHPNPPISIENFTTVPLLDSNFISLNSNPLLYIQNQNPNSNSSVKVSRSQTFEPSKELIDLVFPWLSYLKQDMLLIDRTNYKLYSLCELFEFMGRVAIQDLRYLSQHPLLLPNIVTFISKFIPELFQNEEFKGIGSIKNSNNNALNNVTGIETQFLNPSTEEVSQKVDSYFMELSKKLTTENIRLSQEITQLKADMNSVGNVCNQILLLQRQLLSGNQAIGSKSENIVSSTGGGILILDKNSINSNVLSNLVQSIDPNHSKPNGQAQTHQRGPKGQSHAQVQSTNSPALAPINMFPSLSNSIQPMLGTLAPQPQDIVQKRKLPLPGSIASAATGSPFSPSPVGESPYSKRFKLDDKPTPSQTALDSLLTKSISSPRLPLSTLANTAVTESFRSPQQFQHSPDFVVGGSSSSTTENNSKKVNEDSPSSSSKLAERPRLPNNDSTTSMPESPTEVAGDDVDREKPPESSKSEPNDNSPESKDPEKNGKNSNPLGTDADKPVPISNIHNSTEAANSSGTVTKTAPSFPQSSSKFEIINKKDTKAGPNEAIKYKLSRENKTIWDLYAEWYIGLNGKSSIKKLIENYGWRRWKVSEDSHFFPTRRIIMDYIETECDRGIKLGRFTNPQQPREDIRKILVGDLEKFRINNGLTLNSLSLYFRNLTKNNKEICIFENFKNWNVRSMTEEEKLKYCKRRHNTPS
Protocol: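 Universal 'all 10-mer' protein binding microarrays (Agilent AMADID 015681) probed with GST-tagged S. cerevisiae TFs (full-length or DBD) made by in vitro transcription/translation (PURExpress), about 100-200 nM. Bound TF was detected with fluorescent anti-GST. Each ungapped 8-mer (which stands for itself and its reverse complement) is scored by the PBM enrichment score (E-score), a modified Wilcoxon-Mann-Whitney statistic from -0.5 to +0.5, computed with the Universal PBM Analysis Suite. Scale: above 0.35 generally sequence-specific binding.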

Sequence | PBM E-score
CCTGAGAG | -0.131
CGCTAGTC | -0.153
ACATTTGC | -0.0633
ACCCACTC | 0.0683
AGCAGCTA | 0.273
TAAGCCGA | -0.177
AAGAAGCT | 0.386
TGGATCCA | 0.317
GAGTTCCA | 0.123
ATAATTAA | 0.134
AAAGCCCC | -0.121
ACGGAAGC | 0.344
GGACGTCA | -0.115
AACACCTT | -0.0171
AAGCTGCT | 0.185
GAATTTCC | 0.082
CAGATAAC | -0.13
ATAATTGC | -0.00448
ACGGAAGA | 0.0748
CGATTCCC | 0.0331
ATCGAGGC | -0.0857
CAGTTCGG | 0.0773
AGCACCCG | 0.282
AGGGAAGA | -0.198
TGAAGCCA | -0.0656

Sequence | PBM E-score
ATTCATAA | -0.0219
CGGAAGCA | 0.0914
AAGGCTGA | -0.141
GGTTTCCA | 0.119
GAGCGTCC | 0.384
ATCCACGA | 0.0269
GAGAGTGA | -0.261
CCTTGGCC | -0.327
CGTAGGGC | -0.108
AAGCCGAT | -0.0786
AGAATCCA | 0.249
GGGGTCCA | 0.0846
AGCATCCA | 0.457
GAAGCTAC | 0.323
GCGGAAGC | 0.314
AAAATAGT | 0.0219
TGCTGCCA | -0.0494
TCAAGGCA | -0.127
CTGGATGA | 0.0353
CAACTTAC | -0.127
AGCCAGAA | 0.13
GCGCGCCC | 0.0734
CTCCCAAG | 0.0273
GAAGAAGC | 0.318
AATGGAAC | 0.154

Sequence | PBM E-score
AGCATCAA | 0.0409
GGGTTCCA | 0.419
ATCCGCTC | 0.0142
CCATCCCC | 0.0989
ATTAAAAA | 0.332
ACAGGAAT | 0.307
AGGCAGCA | 0.0795
ACGTCCCA | -0.153
AAAATGGA | 0.142
AAATGGGA | 0.194
AAGGTTGT | 0.0394
CATTCCCC | -0.0585
CAGGTATC | 0.311
ATAGGAAT | 0.27
GAACGACC | -0.165
TGATATCA | 0.0841
CCGGATCC | 0.279
GACCATAC | 0.159
AGTGGAAA | 0.0918
AAGAGGCG | 0.0559
AGTTATTC | 0.0537
AAACCCGG | 0.0332
GAAGCTGC | 0.406
CGCATCGC | -0.0699
CGCCATAC | 0.127

Sequence | PBM E-score
ATTATCCG | 0.00436
ATGATTCA | -0.105
TAAGAAGA | 0.243
AATAATGA | 0.0865
GATTCCAC | 0.382
CGACTCCA | 0.0419
ACACTCGT | -0.152
TGCACCAA | -0.133
AATTGTCT | -0.147
ACTGCCAA | 0.0668
AGAATCCC | 0.321
CTATAGAC | -0.109
AAAGAGAC | 0.0252
GAAGCTAA | 0.312
ATCCTGAA | 0.31
CGGGACCG | -0.00477
ATAAGTGA | -0.119
GGCTATGA | -0.188
GAGTGGAA | 0.316
TCCCCAAA | 0.226
CATCAACA | 0.015
AACTTCCG | 0.267
CGGCTCCA | 0.0712
AATCAGAC | 0.0464
AACGCTCC | -0.276

Sequence | PBM E-score
ACACAAGG | -0.0735
CGGGAGCC | 0.337
AATACAGT | -0.0143
ACACGAAT | 0.319
ACGGCTGC | -0.014
AATAGGAA | 0.352
CTTTTTGA | 0.115
CGCAGGCG | 0.00025
CCAGATAC | 0.294
TATCCCCA | 0.052
CTTTGGAA | 0.282
CCATGCCG | -0.2
CCTGGGCA | -0.022
CAACTCAA | 0.0769
ACTGTAGA | -0.079
AGAGGAAC | 0.177
GTCACTAA | 0.107
ATACGCAG | 0.281
AGGAACCC | 0.414
AGAATCTA | 0.219
GAATGGCC | -0.116
AACTACTG | -0.0124
TCATCCAA | -0.114
ATACGTAT | 0.284
GAGCTAGC | -0.122

Sequence | PBM E-score
GAAGCCTC | 0.283
TCCTGGAA | 0.162
GGCGCCCA | 0.398
GAGCGTGC | -0.1
CCTTGATA | -0.0119
GGGGCACA | -0.0447
AATCTGGT | 0.281
GACGCCCA | 0.427
AGATGCTC | 0.0444
AGGCATCA | -0.162
CATTTACG | 0.0351
GCCGCAGC | 0.0591
AGCTTACG | 0.0302
CCCCTGAA | 0.0139
ACTTCCAG | 0.377
ACAGGTAA | 0.0538
ATTTGGGG | 0.23
CGTCTCCC | 0.0616
GCCTTCTA | 0.131
CGAAGTTA | 0.0921
AGTGGACA | -0.0203
AGGGCGCA | -0.0301
GGGATAAC | 0.0951
AGCTTCTC | 0.25
TATGCCAA | -0.104

Sequence | PBM E-score
AACCAACA | 0.0425
CGAAACAC | 0.13
ACAGCAGT | -0.0218
GCACCATA | 0.228
GCTTCCGA | 0.386
CGCAATTC | 0.0283
TACCAGGA | 0.19
ACGCAACC | 0.121
CCGTTAGG | 0.0609
CAAAGGCG | -0.134
GGTGCCGA | 0.285
CAGGAACA | -0.125
AGGTATCC | 0.28
ACCACTAG | 0.267
ACTTCCAC | 0.261
CCTTAAAG | 0.0175
GAGTTTCA | -0.0957
ACTACTCG | 0.0127
AAAAGAAG | 0.309
ACGCTGCG | 0.086
GCCCAAAC | 0.111
ATAGGGTC | -0.162
GCACGCCA | -0.0682
GAAGCTTC | 0.339
GGACGCCC | 0.441

Sequence | PBM E-score
AGGGCGCG | 0.194
CGCACCCG | 0.0194
CTATTTAA | 0.309
GCTGCGTA | 0.286
CGGAAGGC | 0.00052
AGGTATCG | 0.019
AGGGCAGG | -0.173
CCCGACGG | -0.158
ATCCAAAG | 0.189
GACATTCA | -0.094
CCTAAATA | 0.129
CGCAGCCA | 0.365
CCCTATAA | 0.141
GGGCACAC | -0.0584
AGACCCAT | -0.152
AGGGCTTA | -0.262
GTCGGCAA | 0.0614
CACCGAGA | -0.00934
ACCGGACG | 0.32
ACCGGATA | 0.00906
GATGCGCA | 0.134
CGCGCCCC | 0.243
CACGGCCG | -0.152
CGAATCTA | 0.122
GAAGGGAC | -0.279

Sequence | PBM E-score
CACCTTAG | 0.141
TGAAACCA | 0.106
AGATGCCT | 0.17
ATGGCAGC | 0.0656
AAATGGCT | 0.0656
CGGGAACG | -0.0928
GCGCCCTA | 0.319
GCACGCTA | -0.0819
GCGGCGCA | -0.064
AATTAGGG | -0.012
AGTTCCTG | 0.0262
TAAGATCA | 0.157
ATTAGGCC | -0.116
CGCAGCGA | 0.22
GTAGCTGA | -0.023
ACTTCGTA | 0.0106
AATTAGGC | 0.327
ATATACTA | 0.174
TGCATCCA | 0.182
